# Records with an inconclusive call do not appear. Unmarked numbers belong to inactive results. Activity calls are given as the source filed them. Calls come from the whole dose curve; as a rule, active = well fitted inhibition curve with a large enough effect; inconclusive = small, poorly fitted or top-dose-only effect; inactive = flat fitted curve, though single readings scatter. Where a SMILES comes first, the peptide text is derived from it. The star is where a group is joined. Hexanoyl = CCCCCC(=O)*
# Assay: P-glycoprotein substrates identified in KB-8-5-11 adenocarcinoma cell line, qHTS therapeutic library screen (AID 1346987); note: nearly all actives have a fitted effect of over 65% in size
# Conditions: KB-8-5-11 (P-gp overexpressing) viability, CellTiter-Glo, 72 h; series mostly up to 44.5 µM; activity change, negative = cytotoxicity: at the top concentration
# In short: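 Luminescence from CellTiter-Glo, read 5 min after addition, quantified survival of KB-8-5-11 (P-gp-overexpressing) cells exposed to compounds for 72 h. AC50 was derived from concentration-response curves.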
# % is set by controls: 0 for no effect and ±100 for the full control effect.
SMILES,"activity change, negative = cytotoxicity",outcome
C=C1C(O)C(O)C2(CC3C(C)=CCC4C(C)(C(=O)O)CCCC34C)OC2C1O (stereo not given),8.49%,–
C=C[C@H]1[C@H](O[C@@H]2O[C@H](CO)[C@@H](O)[C@H](OC(=O)/C=C/c3ccc(O)c(OC)c3)[C@H]2O)OC=C2C(=O)OCC[C@]21O,4.57% [at 17.3 µM],–
COc1cc(/C=C/C(=O)O)ccc1O[C@@H]1O[C@H](CO)[C@@H](O)[C@H](O)[C@H]1O[C@@H]1OC[C@](O)(CO)[C@H]1O,2.65% [at 17.3 µM],–
CC1(C)CC[C@]2(C(=O)O[C@@H]3O[C@H](CO)[C@@H](O)[C@H](O)[C@H]3O)CC[C@]3(C)C(=CCC4[C@@]5(C)C[C@H](O)[C@H](O[C@@H]6OC[C@@H](O)[C@H](O)[C@H]6O)[C@@](C)(CO)C5CC[C@]43C)C2C1 (stereo not given in full),–,inactive [at 9.29 µM]
CN(C)CCC[C@]1(c2ccc(F)cc2)OCc2cc(C#N)ccc21,-3.17%,–
CC1(C)CC[C@]2(C(=O)O)CC[C@]3(C)C(=CCC4[C@@]5(C)CC[C@H](O[C@@H]6O[C@H](C(=O)O)[C@@H](O)[C@H](O)[C@H]6O)C(C)(C)C5CC[C@]43C)C2C1 (stereo not given in full),7.03% [at 17.3 µM],–
CC(/C=C/C=C(\C)C(=O)O[C@@H]1O[C@H](CO[C@@H]2O[C@H](CO)[C@@H](O)[C@H](O)[C@H]2O)[C@@H](O)[C@H](O)[C@H]1O)=C\C=C\C=C(C)\C=C\C=C(/C)C(=O)O[C@@H]1C[C@](O)(C(=O)O)C[C@@H](O)[C@H]1OC(=O)/C=C/c1ccc(O)c(O)c1,3.01% [at 9.29 µM],–
Cc1c(Cc2ccc3ccccc3n2)c2cc(F)ccc2n1CC(=O)O,–,inactive
COC1OC(O)C2(CCC3(O2)C(C)CC2OC(=O)C4(C)CCCC3(C)C24)C1O (stereo not given),–,inactive
C[C@@H]1C[C@@H](O)[C@@]23CO[C@]2(CO)CCC[C@@H]3[C@@]12C[C@@H](c1ccoc1)OC2=O,–,inactive
C=C1C(O)CCC2(C)CC3(OC)OC(=O)C(C)=C3CC12 (stereo not given),–,inactive
NC(=O)NCCCC(NC(=O)Cc1ccccc1)C(=O)O (stereo not given),8.32%,–
C[C@@H]1O[C@@H](O[C@H]2[C@@H]3C=CO[C@@H](O[C@@H]4O[C@H](CO)[C@@H](O)[C@H](O)[C@H]4O)[C@@H]3[C@@]3(CO)O[C@@H]23)[C@H](O)[C@H](O)[C@H]1OC(=O)/C=C/c1ccc(O)cc1,-4.27% [at 17.3 µM],–
Fc1cccc(CN(C2=NCCN2)c2c(Cl)cccc2Cl)c1,1.01%,–
CC(C)C[C@H](NC(=O)[C@@H]1O[C@H]1C(=O)O)C(=O)NCCCCN=C(N)N,-7.76%,–
CC1(C)[C@@H]2CC=C(CO[C@@H]3O[C@H](CO[C@@H]4OC[C@H](O)[C@H](O)[C@H]4O)[C@@H](O)[C@H](O)[C@H]3O)[C@H]1C2,–,inactive [at 17.3 µM]
COc1ccc(/C=C/C(=O)O[C@@H]2[C@@H](O)[C@@H](O)[C@H](O[C@H]3[C@@H]4C=CO[C@@H](O[C@@H]5O[C@H](CO)[C@@H](O)[C@H](O)[C@H]5O)[C@@H]4[C@@]4(CO)O[C@@H]34)O[C@H]2C)cc1,–,inactive [at 17.3 µM]
O=C(O)c1cc(O[C@@H]2O[C@H](CO)[C@@H](O)[C@H](O)[C@H]2O)ccc1O,–,inactive
CCOc1ccc(-c2nn3ncccc3c2-c2ccc(S(C)(=O)=O)cc2)cc1,-18.6%,–
O=C(C[C@@H]1C(C(=O)O)=CO[C@@H](O[C@@H]2O[C@H](CO)[C@@H](O)[C@H](O)[C@H]2O)/C1=C\CO)OCCc1ccc(O)c(O)c1,–,inactive [at 17.3 µM]
COc1ccc(C2(O)c3ccccc3NC(=O)C2OC)cc1 (stereo not given),2.94%,–
CC(=O)OC1CCC2(C)C(CCC3(C)C2CC=C2C4CC(C)(C)CCC4(C)CCC23C)C1(C)C(=O)O (stereo not given),0.336% [at 17.3 µM],–
COc1cc(CO)ccc1O[C@@H]1O[C@H](CO)[C@@H](O)[C@H](O)[C@H]1O,6.61%,–
C=C(C(=O)O)[C@@H]1CC[C@@]2(C)CC[C@@H](O)C(=C)C2C1 (stereo not given in full),5.19%,–
CCCCCC(=O)N1CCC[C@H]1C(=O)N[C@@H](Cc1ccc(O)cc1)C(=O)OC (Hexanoyl-Pro-Tyr-OMe),-8.17%,–

# From PubChem BioAssay (NCATS)
